The record followed here is PubChem BioAssay (NCATS).

Records with an inconclusive call do not appear.

A short description of the assay: qHTS Assay for Lipid Storage Modulators (AID 1519). As to conditions: Drosophila S3 cells, BODIPY lipid droplet/cell ratio, laser cytometry; measured here: cell count channel max response; cells loaded with oleic acid. The gist of the method:
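Cells seeded at 5,000 per well were treated with compounds over a concentration series and loaded with oleic acid (400 uM, as added). Lipid droplet fluorescence (488 nm excitation, 500-530 nm channel) was read by laser-scanning cytometry and normalized to 20 uM Triacsin C.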
Consider `COC1=CC(=O)C(O)=C/C1=C\C=C\c1ccccc1`, for which the max response was -8.41%. In the case of `COC(=O)[C@H]1C(OC)[C@@H](OC(=O)c2cc(OC)c(OC)c(OC)c2)C[C@@H]2CN3CCc4c([nH]c5cc(OC)ccc45)[C@H]3C[C@H]21` (some centres not stated), the max response stood at 4.56%. The result for `CN1CCCC1CCO[C@@](C)(c1ccccc1)c1ccc(Cl)cc1` (some centres not stated) reads -21.6%. The result for `CC(=O)c1c(O)c(C)c(O)c2c1OC1=CC(=O)C(C(C)=O)C(=O)C12C` (configuration not stated) reads 24.8%; that for `CC(CN(C)C)CN1c2ccccc2Sc2ccccc21` (configuration not stated), -0.564%. Under `CCC(C)C(=O)OC1CC(C)C=C2C=CC(C)C(CCC3CC(O)CC(=O)O3)C21` (configuration not stated) stands 0.727%. `O=C(CC(=O)c1ccccc1)c1ccccc1`: the max response is -0.636%.

As to `CC1=C(C(=O)O)N2C(=O)C(NC(=O)C(N)c3ccccc3)C2SC1` (configuration not stated), the max response came to 9.88%. Under `CC1=C2C(=COC(C)C2C)C(=O)C(C(=O)O)=C1O` (configuration not stated) stands -1.22%; under `NCC1O[C@@H](O[C@H]2C(O)C(O[C@@H]3C(O[C@H]4OC(CO)C(O)C(O)C4N)C(N)CC(N)[C@H]3O)O[C@@H]2CO)C(N)C(O)C1O` (some centres not stated), 18.8%. On to `C#CCCCCCCCCCCCc1ccco1`, for which the max response worked out at 8.94%.

For the molecule `CC(=O)OC1CC[C@@]2(C)C3CC(=O)[C@]4(C)C(C(C)=O)=CCC4C3CC[C@H]2C1` (some centres not stated), the max response amounted to 4.87%.

Regarding `CC(C)=CCCC(C)C1CC[C@@]2(C)C3=C(CC[C@@]12C)C1(C)CCC(O)C(C)(C)C1CC3` (some centres not stated), the max response turned out to be 10.4%. Under `CN1CCCC1c1cccnc1` (configuration not stated) stands 11.9%. `NCCCCC(NC(CCc1ccccc1)C(=O)O)C(=O)N1CCCC1C(=O)O` (configuration not stated): the max response came out at 11.1%. Take `CCC(C)(C)C(=O)OC1CC(C)C=C2C=CC(C)C(CCC3CC(O)CC(=O)O3)C21` (configuration not stated): the max response is 2.37%. Turning to `C#C[C@@]1(O)CCC2C3CCc4cc(O)ccc4C3CC[C@@]21C` (some centres not stated), the max response turned out to be 1.86%. `COC(=O)CCC(C)C1CCC2C3C(O)C[C@@H]4CC(O)CC[C@@]4(C)C3CC(O)[C@]12C` (some centres not stated): the max response was -0.322%. Under `CC(C)c1ccc2c(c1)CCC1C(C)(C(N)=O)CCCC21C` (configuration not stated) stands -2.05%; under `CC(=O)OCC1=C(C(=O)O)N2C(=O)C(NC(=O)Cc3cccs3)C2SC1` (configuration not stated), 8.85%. Under `CC1OC(OCC2OC(Oc3c(-c4ccc(O)c(O)c4)oc4cc(O)cc(O)c4c3=O)C(O)C(O)C2O)[C@@H](O)C(O)C1O` (some centres not stated) stands 4.35%; under `CC1(C)OC2CC3C4CCC5=CC(=O)CCC5(C)C4(F)C(O)CC3(C)[C@]2(C(=O)CCl)O1` (some centres not stated), 13.8%.
